VP16 counter – VP16 counterscreen qHTS for inhibitors of ROR gamma transcriptional activity. Drosophila S2 Gal4-VP16 UAS-luciferase, luminescence, 20 h. Potency, µM (highest dose often 53.6 µM), usual class: inhibitors. 3.5% of 310,000 active;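 also: Gal4-VP16 expression switched on by copper sulfate through the metallothionein promoter; nearly all actives have a fitted effect of over 50% in size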
RORgamma inh – qHTS for inhibitors of ROR gamma transcriptional activity; 5.4% of 310,000 active; Nuclear receptor ROR-gamma (Mus musculus), P51450; Drosophila S2 Gal4-RORgamma UAS-luciferase reporter, 20 h; Potency, µM (highest dose often 53.6 µM), most hits filed as inhibitors; AID 2551, 2010; also: nearly all actives have a fitted effect of over 60% in size
Target sequence (P51450 whole entry, looked up, the tested form may be a part): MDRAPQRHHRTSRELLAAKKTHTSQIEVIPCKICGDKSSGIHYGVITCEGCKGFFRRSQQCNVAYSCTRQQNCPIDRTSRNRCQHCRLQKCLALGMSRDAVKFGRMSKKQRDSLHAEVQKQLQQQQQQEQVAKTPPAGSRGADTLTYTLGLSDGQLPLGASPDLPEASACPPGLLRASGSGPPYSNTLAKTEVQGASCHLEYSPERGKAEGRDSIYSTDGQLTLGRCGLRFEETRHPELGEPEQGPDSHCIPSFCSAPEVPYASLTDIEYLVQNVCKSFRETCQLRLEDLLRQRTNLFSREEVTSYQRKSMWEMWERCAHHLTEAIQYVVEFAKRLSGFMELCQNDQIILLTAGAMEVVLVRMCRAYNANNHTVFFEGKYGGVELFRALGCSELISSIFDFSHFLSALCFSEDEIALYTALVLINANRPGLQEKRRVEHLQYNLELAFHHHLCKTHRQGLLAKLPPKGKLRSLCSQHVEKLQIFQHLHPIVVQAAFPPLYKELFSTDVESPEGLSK
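Drosophila S2 cells stably expressing Gal4-DBD/mouse RORγ fusion under metallothionein promoter plus UAS-luciferase; compound 1 h, then 700 uM CuSO4 induction for 20 h at ambient temperature; inhibition read as reduced luminescence.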
Luc counter – Counterscreen for Luciferase (Kinase-Glo TM) Inhibition; AID 1379, 2008; 0.28% of 200,000 active; Potency, µM (top dose mostly 38.3 µM), actives largely listed as inhibitors; Kinase-Glo luciferase, ATP luminescence, 8 min; Luciferin 4-monooxygenase (Photuris pensylvanica), Q27757; also: nearly all actives have a fitted effect of over 60% in size
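Inhibition of Kinase-Glo luciferase light generation was assessed at 10 uM ATP in pH 7.2 imidazole buffer, with luminescence measured after eight minutes at ambient temperature.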
Numbers stand for hits; n = inactive; u = inconclusive; x = not tested or not shown; [ ] = dose if it differs, or a comment. A selection: hits, their analogues and other compounds. The true share with any hit is near 6.4%. Calls follow the shape of the dose curve; as a rule, active = well fitted curve in the direction sought with a large enough effect; inconclusive = small, poorly fitted or top-dose-only effect, or another doubt; inactive = no such curve, though single readings can be large; an effect the other way counts as inactive or inconclusive.

SMILES	VP16 counter	RORgamma inh	Luc counter
Cc1cccc(C(=O)NC(NC(=S)Nc2ccc(S(N)(=O)=O)cc2)C(Cl)(Cl)Cl)c1 (centres undefined)	n	n	n
COc1ccc2c(c1)-c1nc(/N=C/c3c(O)ccc4ccccc34)sc1CC2	u	15.8µM	n
Cc1nn(-c2ccccc2)c(C)c1/C=N/n1c(-c2ccncc2)n[nH]c1=S	n	n	n
CCC(=O)Nc1nnc(S(=O)(=O)N2c3ccccc3CC2C)s1 (centres undefined)	n	n	x
N/C(=N\OC(=O)c1ccc(=O)n(Cc2ccccc2)c1)c1ccccn1	n[10 µM]	n	n
c1ccc([C@H](CCN2CCCC2)c2ccccn2)cc1	x	x	n[7.66 µM]
Cc1ccc(-c2nn(-c3ccccc3)cc2/C=N/n2c(-c3ccncc3)n[nH]c2=S)cc1	n	n	x
CC(C)(C)c1nnc(NC(=O)CCS(=O)(=O)c2ccccc2)s1	n	n	x
Cc1ccc(NC(=O)C(SCC(=O)O)c2ccccc2)cc1C (centres undefined)	n	u	n
NC(=O)NC(=O)[C@H]1CCCC[C@@H]1C(=O)O	x	x	n[7.66 µM]
CN(C)c1ccc(C=Nc2ccccc2C(N)=O)cc1	10µM	u	n
N=C(C[C@@H](O)COc1ccccc1-c1ccccc1)N1CCCCC1	n	n	n
CCOC(=O)c1sc(NC(=O)c2cccs2)cc1C	n	u	u
Cc1ccc(S(=O)(=O)N[C@H]2COC(=O)C/C=C\[C@@H](C)[C@H](NS(=O)(=O)c3ccc(C)cc3)COC(=O)C/C=C\[C@H]2C)cc1	n[10 µM]	n[10 µM]	x
Cc1cc(C)n(C(=O)CCCn2cc([N+](=O)[O-])cn2)n1	n	n	n
O=S(=O)(c1ccccc1)N1CCC2(CCN(c3ccncc3)CC2)CC1	n	n	n
O=C(O)c1ccc(/C=N/NC(=S)NC2CCCCC2)cc1	n	n	n
CNC(=S)NNC(=O)c1ccc(=O)n(Cc2ccc(Cl)cc2Cl)c1	u	12.6µM	n
CC(C)c1ccc(Nc2nnns2)cc1	n	n	x
Clc1cccc(CSc2ncn(-c3ccccc3)n2)c1	n	n	n
CCOC(=O)CCN1C(=O)[C@H]2[C@H]3[C@H](O)[C@H](O)C/C(=N/NC(=O)OCc4ccccc4)[C@H]3CC[C@@H]2C1=O	n[10 µM]	n[10 µM]	x
C=C(C)C1Cc2c(C)nn(-c3nc(C)cc(C)n3)c2C1 (centres undefined)	2µM	0.35µM	n
Nc1c(-c2ccc(Cl)cc2)cnc2c(-c3ccccc3)cnn12	n	22µM	x
COc1ccc(/C(C)=N/NC(=O)c2nnn(-c3nonc3N)c2-c2cccs2)cc1OC	n	n	x
Cc1ccc(NC(=S)NC(=O)C2CC2)c(C)c1	7.1µM	5µM	x
SMILES	VP16 counter	RORgamma inh	Luc counter
O=C(Nc1ccccc1)c1cc2ccccc2o1	n	u	13µM
COc1ccc(C(CC(=O)O)NC(=O)c2ccccc2[N+](=O)[O-])cc1 (centres undefined)	n	n	x
O=C(Nc1ccccc1N1CCOCC1)c1ccco1	n	n	x
O=C(CCl)N(c1ccccc1)C1CCS(=O)(=O)C1 (centres undefined)	u	18µM	n
CNC(=O)COc1ncnc2scc(-c3ccc(F)cc3)c12	n	n	n
COc1ccc(CCNC(=O)CCNC(=O)c2ccc(Br)cc2)cc1OC	n	n	x
CCOC(=O)NC(=S)Nc1ccc(C(C)(C)C)cc1Br	10µM	3.5µM	x
COc1ccc(CNC(=S)N/N=C/c2ccc(O)c(OC)c2)cc1	16µM	10µM	n
CC(C)(C)c1csc(NNC(=O)c2ccc(Br)cc2)n1	2.8µM	1.3µM	n
Cc1ccc(CNC(=O)c2ccc(N(C)S(=O)(=O)c3ccccc3)cc2)cc1	n	n	x
Cn1cnnc1SCC(C)(C)NS(=O)(=O)c1ccc(Cl)cc1	n	n	x
CCOC(=O)c1sc2nc3c(cc2c1N)COC(C)(C)C3	n	u	n
COc1cc(NC(=S)N2CCN(C(=O)C3CCCO3)CC2)c(OC)cc1Cl (centres undefined)	n	n	n
CCOc1ccccc1NC(=O)C1CCCN(S(=O)(=O)c2ccc3c(c2)C(C)(C)C(=O)N3C)C1 (centres undefined)	n	n	x
COc1ccccc1CNc1nc(-c2ccc(C(=O)N(C)C)cc2)nc2ccccc12	n	n	x
Fc1ccc(NCc2n[nH]c(=S)n2Cc2ccccc2)cc1	n	4.47µM	x
CN(CC(=O)Nc1ccccc1Cl)C(=O)COC(=O)Cc1ccc(F)cc1	n	n	x
C/C(=N/OC(=O)C1CC12CCC2)c1ccc(Br)cc1 (centres undefined)	n	n	n
CC(=O)Nc1ccccc1-c1nc2ccccc2nc1OCC(=O)c1ccc(Cl)cc1	n	n	n
S=C(NCc1ccco1)N1CCN(c2nc(-c3ccccc3)cs2)CC1	n	n	n
CN(C)c1ccc(C(=S)N2CCCCCC2)cc1	n	20µM	n
COc1ccc(F)cc1S(=O)(=O)Nc1cccc(C(=O)O)c1	n	n	n
COc1ccc(CNC(=S)Nc2ccccc2)cc1	10µM	7.1µM	x
CC(=O)c1ccc(NC(=S)NC(C)c2ccc(Cl)cc2Cl)cc1 (centres undefined)	n	11µM	n
Cc1cccc(NS(=O)(=O)c2nnc(NC(=O)c3ccc(Cl)cc3)s2)c1	n	n	x
SMILES	VP16 counter	RORgamma inh	Luc counter
CCNc1ncc2nc(-c3ccc(OC)cc3)c(=O)n(CCC#N)c2n1	n	n	x
COc1ccc(C(=O)c2oc3ccccc3c2N)cc1	10µM	n	n
O=C1N(Cc2cccc(Cl)c2)C[C@@H]2C[C@@H](c3ccc4nonc4c3)N3CCC[C@@]123	n	n	n
COc1ccc(-n2c(=O)c(-c3ccc(Cl)cc3)nc3cnc(N4CCOCC4)nc32)cc1	n	n	n
COc1ccc(S(=O)(=O)CCC(=O)Nc2c(C)cccc2C)cc1	n	n	x
CCC[C@@H]1O[C@@H]2C[C@@H]3[C@H]4CCC5=CC(=O)C=C[C@@]5(C)[C@H]4[C@H](O)C[C@@]3(C)[C@@]2(C(=O)CO)O1	n	n	n
Cc1cc(NC(=O)c2c(F)cccc2Cl)n(-c2nc3ccccc3[nH]2)n1	7.1µM	4.5µM	n
CNc1ccccc1C(=O)N1CCc2c([nH]c3ccccc23)C1=O	n	n	n
COc1ccc2cc(C(=O)C3CCCN(Cc4cnc(N5CCOCC5)s4)C3)ccc2c1 (centres undefined)	n	n	n
COc1cccc(C2CC(=O)Nc3cc(OC)c(OC)cc32)c1 (centres undefined)	n	u	x
CC(C)CC(NC(=O)C(CO)NC(=O)C1CCC(=O)N1)C(N)=O (centres undefined)	n	n	n
O=S(=O)(/C=C/c1ccccc1)N1CCN(c2nc(-c3cccnc3)nc3ccccc23)CC1	n	n	n
CCOc1ccc(/C=N/Nc2ccccn2)cc1OC	u	10µM	n
COc1cccc(NC(=O)CCC(=O)Nc2cccc(OC)c2)c1	n	n	n
S=C(NC1CC2CCC1C2)N1CCN(c2cccc(Cl)c2)CC1 (centres undefined)	n	22.4µM	n
CCc1ccc(OC(C)c2nnc(SCC(=O)Nc3ncccc3C)n2C)cc1 (centres undefined)	u	n	n
COc1cc([N+](=O)[O-])cc(/C=N\NC(=O)C2COc3ccccc3O2)c1O (centres undefined)	3.2µM	0.45µM	x
O=[N+]([O-])c1ccc(N/N=C/c2ccc[nH]2)cc1	n	n	u
O=C(N/N=C/C(Cl)=C/c1ccccc1)c1ccccn1	u	u	n
COc1ccc(C(=O)Nc2cccnc2)cc1OC	n	n	n
Cc1cccc(-n2cc(-c3ccccc3)c3c(NN4CCOCC4)ncnc32)c1	u	6.3µM	n
